# Test results taken from the supplement of paper PMC6555819.
# Assays:
# Assay in all cases: PBM binding z-score (relative to random genomic background probes); higher = stronger binding; sequences stand for … in GC…GCGATTGACAGCGTAGAATGAAGG
# [1] = test system: FXR:RXRa (NR concentration 270 nM, RXRa partner concentration 90 nM)
# Method in brief: (§1)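 Antibodies against each partner of ligand-free nuclear receptor dimers (one per run) detected binding on custom Agilent 4×180K protein-binding microarrays after 1 h incubation. The double-stranded probes had 34-nt variable regions carrying direct-repeat seeds, single-nucleotide variants, half-site ablations and random human genomic background sequences. Binding z-scores, from regression-normalized fluorescence, use the random background probes as reference.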
# [2] = test system: LXRa:RXRa (NR concentration 270 nM, RXRa partner concentration 90 nM)
# Method in brief: as §1
# [3] = test system: LXRa homodimer (NR concentration 270 nM)
# Method in brief: as §1
# [4] = test system: LXRb:RXRa (NR concentration 270 nM, RXRa partner concentration 90 nM)
# Method in brief: as §1
# [5] = test system: LXRb homodimer (NR concentration 270 nM)
# Method in brief: as §1
# [6] = test system: PPARa:RXRa (NR concentration 270 nM, RXRa partner concentration 90 nM)
# Method in brief: as §1
# [7] = test system: PPARg:RXRa (NR concentration 180 nM, RXRa partner concentration 90 nM)
# Method in brief: as §1
# [8] = test system: PPARg:RXRa 270nM:90nM, anti-RXR (NR concentration 270 nM, RXRa partner concentration 90 nM)
# Method in brief: as §1
# [9] = test system: PPARg:RXRa 30nM:10nM, anti-RXR (NR concentration 30 nM, RXRa partner concentration 10 nM)
# Method in brief: as §1
# [10] = test system: PPARg:RXRa 90nM:30nM, anti-RXR (NR concentration 90 nM, RXRa partner concentration 30 nM)
# Method in brief: as §1
Sequence,PBM binding z-score [1],PBM binding z-score [2],PBM binding z-score [3],PBM binding z-score [4],PBM binding z-score [5],PBM binding z-score [6],PBM binding z-score [7],PBM binding z-score [8],PBM binding z-score [9],PBM binding z-score [10]
GGAACGAGGGCATTCGACTTGATAGCATGGCGAT,0.596,0.173,-0.634,-0.0929,-0.467,1.41,1.14,0.717,-0.0237,0.28
GCTGCTAGGTCAGGTTTGTCAGCTAACGGGTACG,0.8,0.465,-0.141,0.304,-0.389,0.943,0.265,0.692,-0.284,0.389
TTACCTAGGTGAAAGGTCGTTGATGCACGCCTTG,3.04,2.96,0.393,2.74,-0.415,5.66,10.4,9.22,9.2,10.2
ACTAGCAGGCCAAGTTTGGGTCACTCATACAAAG,0.242,0.317,-0.104,0.786,-0.557,1.28,0.573,0.501,-0.211,-0.146
CGATCTAGGTCAAGGACAGTGAATCTCCGCACGC,3.25,2.07,0.0913,1.3,-0.135,4.43,7.27,5.87,3.68,5.55
CCTACTGGGCGATCAGGTCATTGATATCAACGTT,0.953,0.548,0.541,0.798,-0.539,1.44,0.524,1.26,0.0672,0.741
CAGCCTAGGTCGGGGCCAGTATAGGAGGAACGTT,-0.375,-0.409,-0.6,-0.47,-1.25,-0.00359,-0.199,-0.885,-1.38,-0.981
TCTAGCAGGCCAGGGGGTCACTCAAGAGGTACGG,3.31,3.16,0.394,5.14,4.6,4.64,2.95,4.66,3.29,4.43
CCGACTGGGGCAAAGGTTACCATACTCAGTACGA,1.57,1.66,0.0551,2.1,-0.895,5.49,11.2,9.84,8.71,11.5
CCGACTGGGGCAGAAAAGTTACCATACCATCCGG,-0.281,-0.694,-0.371,-0.55,-1.1,-0.413,0.56,-0.294,-0.571,-0.517
CCTACTGGGACAAAGGTCATTGATTCCAATGCTC,5.11,5.21,4.66,4.9,1.5,6.27,11.8,10.3,12.2,11.7
GGAACGAGGGCATTCGAGTTAATAGCATGGCGAT,1.38,1.05,-0.476,0.179,-0.759,1.58,1.18,0.939,0.26,1.09
TCGAGTAGGTTACCAATGGGGCGTTCAGCTTTCT,-0.0945,0.41,-0.684,0.47,-0.564,1.09,-0.0878,1.06,0.919,1.03
TAGCCTAAGTCATTCAGGGGCCAGTATAGAAAGC,0.125,-0.0745,-0.319,0.338,-0.276,0.0691,0.0111,0.16,-0.308,-0.241
TAGCCTAGGTCATTCAGGGACCAGTATAGAAAGC,4.75,3.39,0.547,2.25,0.504,3.62,2.01,2.24,0.478,1.37
CAGCCGAGGTCAGGGCCAGTATAGGAGGAACGTT,6.57,3.98,-0.152,3.28,-0.519,5.6,5.04,4.49,1.2,3.28
TGTCAAAGTTCAAAGGTAACGTAAGTATCCACAC,6.82,6.64,4.55,4.83,2.02,5.9,8.46,7.64,5.11,7.32
TCTTGTAGATCAAAGGTTAAGTAAGCCGAAGCCT,2.04,2.34,0.244,2.28,0.0721,4.84,8.98,8.32,7.35,8.69
CCAGACAGGGGAAAGGTAACTCAGTCTGGTACGC,-0.0858,-0.233,-0.21,0.0681,-0.648,1.46,2.34,3.79,1.37,3.25
CAAACTAGGTCACGAAAGGACAAAGTCGAATGAC,5.05,6.1,1.25,4.08,0.368,5.41,9.21,7.34,5.83,7.48
CCAGACAGCTGAGAAGGTAACTCAGCCTCGATTA,-0.225,-0.563,-0.25,-0.499,-0.831,-0.574,-0.129,-0.555,-0.623,-0.881
CCTAGTTGCTCAAGGTCACACACGCTATAGGTAC,4.3,4.59,4.23,3.72,1.6,3.98,2.13,2.77,0.986,1.95
GTACCAAAGTGAATAGGTCGTTGATGAGTAGGCG,-0.437,-0.179,0.178,-0.156,-0.573,0.468,0.56,0.234,0.0456,-0.0827
